NS1 inh – inhibitors of influenza NS1 protein function | hit rate 0.4% among 270,000 | Potency, µM (highest dose often 46.1 µM), for the others: at the top dose activity, positive = more growth; calls by dose curve; also: potency is read from the fitted curve at half-maximal effect; actives are rising curves; nearly all actives have a fitted effect of over 50% in size
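S. cerevisiae expressing influenza A NS1, grown in glucose, washed, then diluted 1:100 into pH 6.0 -URA galactose medium with 23 nl compound. Growth recovery read as OD600; NS1-free strain serves as control.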
Shiga inhibitor – blocks Shiga toxin action in Vero cells; Vero cells, Shiga toxin protein synthesis inhibition reporter; inhibition, % at 38.7 µM; hit rate 9.2% among 290,000; AID 2315; in the data active = inhibition mostly above about 28%, no sharp cut-off; inactive = mostly below about 43%; also: 0% is about no effect
Pf growth 96h – inhibits malaria parasite growth, 96 h. P. falciparum luciferase reporter growth, 96 h. Potency, µM (titrated, usually from 28.7 µM), inactives show at the top dose activity change, negative = inhibition, hits mostly inhibitors. hit rate 6.9% among 320,000; also: potency is read from the fitted curve at half-maximal effect; % is scaled to controls: 0 for no effect and ±100 for the full control effect
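96 h incubation, 37 C, 5% CO2, of luciferase-reporter P. falciparum-infected RBCs (2% hematocrit, 0.05% parasitemia final) with test compounds; endpoint luminescence.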
Pf growth 48h – P. falciparum growth inhibition at 48 hours (one generation); Potency, µM (doses to about 28.7 µM), for inactives: top-dose activity change, negative = inhibition, hits mostly inhibitors; AID 504832; P. falciparum luciferase growth in erythrocytes, 48 h; hit rate 5.9% among 310,000; also: potency is read from the fitted curve at half-maximal effect; % is scaled to controls: 0 for no effect and ±100 for the full control effect
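Cell-based growth assay: transgenic P. falciparum expressing firefly luciferase, cultured in red cells within RPMI 1640 containing 0.5% w/v Albumax, 24 mM bicarbonate and gentamycin. A drop in luciferase activity indicates inhibition.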
CHX counter – counter-screen for Shiga toxin inhibitors: cycloheximide protein synthesis inhibition; cell reporter, cycloheximide protein synthesis inhibition counterscreen; AID 2314; max response, %; hit rate 12% among 300,000; in the data active = max response mostly above about 13%, no sharp cut-off; inactive = mostly below about 14%; also: read at 38.3 µM for the half of the compounds with a filed dose; 0% is about no effect
The depositor's hits bear a star; i = inactive; ? = inconclusive; · = no result shown; ! = not active in a repeat; [ ] = remark or other dose. The list is not random: actives were taken first. Their share in the collection is about 21%. Unless noted, calls follow the shape of the dose curve; as a rule, active = well fitted inhibition curve with a large enough effect; inconclusive = small, poorly fitted or top-dose-only effect, or another doubt; inactive = no such curve, though single readings can be large or run the other way.

SMILES	NS1 inh	Shiga inhibitor	Pf growth 96h	Pf growth 48h	CHX counter
COc1ccc(C2/C=C\CN(C(=O)Nc3ccccc3-c3ccccc3)CC(=O)N2Cc2ccc(F)cc2)cc1 (stereo unspecified)	?	152*!	13µM*	13µM*	62*!
CN(C)/C=C/c1onc(-c2c(F)cccc2Cl)c1C#N	·	109*	6%	16%	27*
CC(=O)C1=C(C)NC(SCc2cccc([N+](=O)[O-])c2)=C(C#N)C1c1ccco1 (stereo unspecified)	21%	17	-3%	5%	-2
Cc1nc(C)c(-c2ccc(SCC(=O)Nc3cccc(Cl)c3)nn2)s1	-4%	-6	13µM*	-7%	14
N#Cc1ccc(CSc2nnc(NC(=O)C3CC(=O)N(c4ccc5c(c4)OCCO5)C3)s2)cc1 (stereo unspecified)	20%	-2	-16%	3%	11*
Cc1nc(Nc2ccc(Cl)cc2)c2oc3ccccc3c2n1	3%	-2	?	?	7
COc1ccc(-n2cc(-c3ccc(C)cc3)[n+]3c2SCC3)cc1	5%	-9	?	0.59µM*	-8
O=C(COc1ccccc1F)N1CCc2ccccc2C1	1%	-6	11%	12%	-3
Cc1ccccc1NC(=O)COC(=O)c1cc(=O)c2ccccc2o1	·	3	-2%	-26%	-2
COc1cc(Cl)cc(CN2CCC(CCC(=O)NC3CC3)CC2)c1OC	?	-1	13µM*	?	-1
Cc1ccnc(N2C(=O)c3ccccc3C2=O)c1	1%	-6	12µM*	-14%[0.00184 µM]	-6
Cc1cc2cc(CNC(=O)c3ccc(S(=O)(=O)N4CCCCC4)cc3)ccc2n1C	1.3µM*	17	42%	·	9
COc1ccc(Nc2nnc(C)c(=O)[nH]2)cc1	7%	-8	?	·	-6
O=[N+]([O-])c1ccc(O)c(C2=NNC(c3ccccc3F)C2)c1 (stereo unspecified)	-45%	84*	22%	0%	40*
CC(C)c1ccccc1OCC(=O)N1CCCCCCC1	-10%	-3	4.1µM*	21%	-1
Cc1cc(N2C(=O)C3C4CC(C(Br)C4Br)C3C2=O)no1 (stereo unspecified)	?	25	-12%	12%	5
Nc1c(C(=O)NCCCc2ccccc2)c2nc3ccccc3nc2n1Cc1cccs1	25%	-10	·	12µM*	-5
CCN(CC)Cc1c[nH]c2ccccc12	-9%	59	8.3µM*	?	28
CCOc1ccc(-c2cc(C)[n+](CCO)c(-c3ccc(OCC)cc3)c2)cc1	·	-7	?	?	-4
O=C(COC(=O)/C=C/c1ccco1)NCCc1ccccc1	·	15	30%	24%	2
Nc1c(C(=O)c2ccc(Br)s2)oc2ccccc12	-70%	37	176%	34%	23*
COC(=O)/C(=C/Nc1cccc2ccccc12)[N+](=O)[O-]	18%	53*	-13%	·	28*
CC1CC=CC2C1C(=O)N(Cc1ccccc1)C2c1ccc(F)c(-c2ccc(N(C)C)cc2)c1 (stereo unspecified)	·	0	·	·	13
CCc1ccc(N2CC(C(=O)OCC(=O)Nc3ccc(C#N)cc3)CC2=O)cc1 (stereo unspecified)	·	·	1%	18%	·
Nc1nc(Nc2cccc(F)c2)nc2ccccc12	-114%	105*	-32%	?	29*
SMILES	NS1 inh	Shiga inhibitor	Pf growth 96h	Pf growth 48h	CHX counter
CC(=O)N1c2c(cc(Br)cc2S(=O)(=O)NCc2ccc(C)cc2)CC1C (stereo unspecified)	-12%	2	49%	-17%	-5
COCC(O)CNc1ccccc1 (stereo unspecified)	-3%	16	13µM*	32%	-3
COc1ccc(CCNC(=O)c2cnc3n(c2=O)CCS3)cc1OC	-1%	-3	3%	-18%	2
Cc1ccc(NC(=S)NC(=O)c2ccccc2)cc1NC(=S)NC(=O)c1ccccc1	4%	54*	96%	33%	24*
COC(=O)C1CN(C(=O)COc2ccc(Cl)cc2C)c2ccccc2O1 (stereo unspecified)	-1%	25	?	15µM*	21
CC(C)C(=O)Nc1cccc(-c2nc3ncccc3o2)c1	-9%	·	-8%	-13%	10

Source: PubChem
